# Screens: PubChem BioAssay, National Center for Advancing Translational Sciences (NCATS)
# IL1B secr inh = blocks inflammasome-driven IL-1 beta release; THP-1 LPS/ATP IL-1B secretion, AlphaLISA, 16 h; hits give low values; activity change, % at 57.5 µM; 360,000 compounds, 4.7% hits; in the data active means activity change below about -50%; inconclusive means mostly about -30% to -49%; further: on the % scale 0 is the no-effect control and ±100 the full control effect
#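 Secreted IL-1B measured by AlphaLISA bead assay after 16 h compound exposure of THP-1 cells; compounds (final up to 57.5 uM) added 1 h before LPS (250 ng/mL) and ATP (1.25 mM) stimulation; lower signal means less secretion.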
# TDP1 cell noCPT = qHTS for Inhibitors of human tyrosyl-DNA phosphodiesterase 1 (TDP1): qHTS in cells in absence of CPT | DT40 Tdp1-/- hTDP1 cells, no CPT, ATP luminescence, 48 h | Potency, µM (doses to about 46.2 µM), for the others: at the highest dose activity change, negative = growth inhibition, hits mostly inhibitors | 420,000 compounds, 15% hits | AID 686978, 2013; further: potency means the concentration at half of the fitted maximal effect; on the % scale 0 is the no-effect control and ±100 the full control effect; nearly all actives have a fitted effect of over 55% in size
#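 Luminescent ATP content (CellTiter-Glo) served as the growth readout. Knockout chicken DT40 cells expressing human TDP1 were exposed to compounds without camptothecin for a minimum 48 hr at 37 °C.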
# HepG2 viability = kills HepG2 cells in TGF-b inhibitor counter-screen. 410,000 compounds, 0.76% hits. HepG2 CAGA-GFP viability, ATP luminescence, 18 h. Potency, µM (doses to about 46.1 µM), for inactives: at the highest dose activity change, negative = cytotoxicity, actives largely listed as cytotoxic; further: potency means the concentration at half of the fitted maximal effect
#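 HepG2 CAGA-GFP cells (1000/well, DMEM with 1% FBS) received compound, then TGF-beta at 500 pg/mL final, and were incubated 18 hours at 37 degrees C. Viability was read by CellTiter-Glo luminescence. Media-only wells were set as complete cell-killing and DMSO as no toxicity.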
# TDP1 cell CPT = growth inhibition of DT40 Tdp1-/-;hTDP1 cells with camptothecin (screen for TDP1 inhibitors); chicken DT40 Tdp1-/-;hTDP1 cells + 20 nM CPT, ATP luminescence, 48 h; Potency, µM (doses to about 46.2 µM), for inactives: top-dose activity change, negative = growth inhibition, usual class: inhibitors; 420,000 compounds, 12% hits; AID 686979; further: potency means the concentration at half of the fitted maximal effect; on the % scale 0 is the no-effect control and ±100 the full control effect; nearly all actives have a fitted effect of over 55% in size
#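 Chicken DT40 Tdp1-/- cells stably complemented with human TDP1 were seeded at 400 cells/well in medium containing 20 nM camptothecin, exposed to pin-transferred compounds, and grown at 37 °C for at least 48 hr. Viability was read as ATP luminescence.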
# TGFb SMAD3 inh = inhibitors of TGF-b signaling; 410,000 compounds, 1.2% hits; HepG2 CAGA-GFP TGF-b/SMAD3 reporter, GFP fluorescence, 18 h; TGF-beta stimulated, 500 pg/mL final; Potency, µM (top dose mostly 46.1 µM), for inactives: at the top dose activity, negative = inhibition, hits mostly inhibitors; further: potency means the concentration at half of the fitted maximal effect; on the % scale 0 is the no-effect control and ±100 the full control effect; nearly all actives have a fitted effect of over 65% in size
#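 HEPG2 CAGA-GFP, 1000 cells/well; 2 h settle, 37 C; cpd via pin tool; TGF-b 500 pg/mL final; 18 h, 37 C; GFP imaging ex488/em500-530; %Activity normalised to -TGF-b and +DMSO controls; CRC fit, curve class.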
# TDP1 inh = TDP1 (human) enzyme inhibition | recombinant TDP1, AlphaScreen DNA substrate cleavage | Potency, µM (titrated, usually from 130 µM), without a hit: at the top dose activity change, negative = inhibition, hits mostly inhibitors | 350,000 compounds, 0.28% hits | AID 485290; further: potency means the concentration at half of the fitted maximal effect; on the % scale 0 is the no-effect control and ±100 the full control effect; nearly all actives have a fitted effect of over 40% in size
# Target sequence (Q9NUW8 whole entry, looked up): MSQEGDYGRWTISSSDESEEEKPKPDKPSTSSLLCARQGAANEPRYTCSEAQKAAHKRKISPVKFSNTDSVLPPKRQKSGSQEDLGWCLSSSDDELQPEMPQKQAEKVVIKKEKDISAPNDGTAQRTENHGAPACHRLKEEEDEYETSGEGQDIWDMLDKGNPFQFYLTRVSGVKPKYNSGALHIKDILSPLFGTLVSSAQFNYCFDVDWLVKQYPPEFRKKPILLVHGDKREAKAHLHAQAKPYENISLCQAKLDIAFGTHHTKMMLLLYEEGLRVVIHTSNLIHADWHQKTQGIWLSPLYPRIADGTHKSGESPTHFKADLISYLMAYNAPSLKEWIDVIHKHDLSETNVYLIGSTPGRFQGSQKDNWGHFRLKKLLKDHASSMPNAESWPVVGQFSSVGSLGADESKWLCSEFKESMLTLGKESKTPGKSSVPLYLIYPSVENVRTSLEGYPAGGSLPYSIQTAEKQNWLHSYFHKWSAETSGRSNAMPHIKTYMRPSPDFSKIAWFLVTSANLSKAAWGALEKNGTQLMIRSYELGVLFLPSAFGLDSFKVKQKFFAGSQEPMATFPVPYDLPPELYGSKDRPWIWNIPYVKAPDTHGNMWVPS
#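 Tdp1 1 nM final; 15 min RT w/ cpd; substrate 15 nM, 5 min; beads 10 ug/ml, 10 min; AlphaScreen read. Neg ctrl: no enzyme.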
# Starred values were filed as active, the others as inactive; ? = inconclusive; . = no result shown. This is a sample that favours compounds with a hit; in the whole collection about 19% have one here. Unless noted, the call rests on the fitted dose curve; in most records, active means well fitted curve in the direction sought with a large enough effect; inconclusive means small, poorly fitted or top-dose-only effect, or another doubt; inactive means no such curve, though single readings can be large; an effect the other way counts as inactive or inconclusive.
SMILES,IL1B secr inh,TDP1 cell noCPT,HepG2 viability,TDP1 cell CPT,TGFb SMAD3 inh,TDP1 inh
Cc1cccc(-c2nc3c4ccccc4nc(NCCc4ccccc4)n3n2)c1,.,?,-11.2%,?,-12.9%,2.9%
CCOc1ccccc1Nc1nnc(SCC(=O)Nc2nc(-c3ccc(OC)cc3)cs2)s1,7.4,-16.5%,0.1%,-23.8%,2.5%,4.8%
Cc1cc(F)ccc1S(=O)(=O)Nc1ccc2oc3c(c2c1)CC(C)CC3 (centres undefined),.,?,-98.2%,?,?,0.0%
CCc1cc(SC#N)ccc1N,-102.3*,?,-22.6%,-24.6%,6.8%,8.9%
O=C(c1ccccc1)c1ccc[nH]1,-25.3,-9.8%,5.8%,-6.4%,-6.7%,.
CCc1cccc(OCC(O)Cn2c(N3CCCCC3)nc3c2c(=O)[nH]c(=O)n3C)c1 (centres undefined),?,7.31µM*,-4.3%,8.2µM*,3.9%,3.8%
Cc1ccc2c(c1)c1c(c(=O)n(Cc3ccccc3)c(=O)n1Cc1ccccc1F)n2C,.,-0.9%,26.2%,1.1%,43.4%,2.8%
Cc1ccc(COCCN2CCN(S(=O)(=O)c3ccccc3)CCC2=O)cc1,8.2,-27.1%,-2.7%,-25.4%,2.8%,.
CCN(CC)c1ccc(NS(=O)(=O)c2ccc(-c3coc(C)n3)cc2)c(C)c1,.,18.4µM*,-15.8%,16.4µM*,?,8.8%
COC(=O)c1cc(Cl)ccc1NC(=O)CSc1ncc(S(=O)(=O)c2ccc(Br)cc2)c(=O)[nH]1,.,-3.0%,-23.2%,6.7%,?,6.4%
CC(=O)c1ccccc1OCCCOc1cccc2cccnc12,15.0,23.1µM*,-71.8%,23.1µM*,?,.
COc1ccc(C[C@H]2CN3C(=NC[C@@H]3C(C)C)N2CCNC(=O)CCC2CCCCC2)cc1,-55.6*,7.31µM*,-0.5%,8.2µM*,-3.5%,1.3%
Nc1nonc1C(=O)NCCNCc1cc(Br)ccc1OCc1ccc(F)cc1,-65.2*,10.3µM*,-46.5%,10.3µM*,-17.6%,1.0%
Nc1nonc1C(=O)NCCNCc1c(OCc2ccccc2F)ccc2ccccc12,-81.2*,11.2µM*,-95.9%,11.2µM*,?,3.9%
CC(C)(C)OC(=O)N1CCCC(C(=O)Nc2cccc(C(=O)N3CCCCC3)c2)C1 (centres undefined),-21.7,-24.4%,1.6%,-17.0%,-9.2%,.
CSc1ncnc2c1ncn2CCCN1CCN(Cc2cccc3ccccc23)CC1,?,23.1µM*,-33.8%,?,-16.3%,.
O=C(Nc1cccc(F)c1)c1cnc2sc(N3CCCC3)nn2c1=O,.,3.26µM*,-1.2%,2.31µM*,0.0%,3.2%
O=C(O)c1ccc(N2C(=O)c3[nH]nc(-c4ccccc4)c3C2c2cccc(F)c2)cc1 (centres undefined),.,-5.0%,-8.1%,-11.7%,-19.3%,2.3%
O=C(c1ccco1)N1N=C(c2cccs2)CC1c1ccccc1O (centres undefined),-12.4,20.6µM*,-51.0%,18.4µM*,?,-5.3%
Cc1c(Cl)cccc1NC(=O)CCN1C(=O)NC(C)(C)C1=O,-0.3,-7.1%,0.0%,4.0%,-1.1%,-8.6%
CC1CN(c2cnn(C(C)C)c(=O)c2Cl)CC(C)O1 (centres undefined),-17.1,-1.4%,-7.7%,-10.1%,-10.4%,.
CCC(=O)N1CCc2cc(S(=O)(=O)NC(C(=O)NCc3ccccc3Cl)C(C)C)ccc21 (centres undefined),.,-6.1%,-3.9%,-6.4%,19.1%,0.0%
CN(C)CCCNc1nc2cc(-c3ccccc3)sc2c(=O)n1C,0.0,20.6µM*,-19.2%,20.6µM*,-3.0%,.
O=C(NCc1ccccn1)C(=O)NCC1OCCN1S(=O)(=O)c1ccc([N+](=O)[O-])cc1 (centres undefined),0.0,-7.0%,-19.8%,-25.9%,-13.1%,3.5%
